Assay results as given in the supplement of paper PMC10849652.
Targets with a hit are over-represented here; the source holds about 8,800 in all. About 0.5% of all pairs of compound and target were hits.

What was measured:
Assay in all cases: log2 fold change, soluble protein after heating vs DMSO (PISA); higher = thermal stabilisation; K562 lysate, 10 uM; active = over 0.2 and 3.5 SD of the protein, either way, in both replicates (recomputed)
ibrutinib = compound: C=CC(=O)N1CCC[C@@H](n2nc(-c3ccc(Oc4ccccc4)cc3)c3c(N)ncnc32)C1 [ibrutinib]
Summary of the method: (§1)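 Following dounce homogenisation of K562 pellets in PBS pH 7.4 with 1 mM MgCl2, crude extract at 1 mg/mL protein was incubated for 30 min with 10 μM compound. Aliquots were then heated for 3 min over 48°C-58°C and pooled, NP-40 was added to 0.5% at 4°C, and soluble protein was recovered as the supernatant at 21,000xg for 90 min. Channel-sum-equalised TMTpro 16plex LC-MS/MS quantified this protein. Each value, from duplicates, is a log-two fold change in thermal stability relative to solvent controls.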

[1] = compound: CC(=O)c1cnc2ccc(-c3cc(Cl)c(O)c(Cl)c3)nc2c1N[C@H]1CC[C@H](CN(C)C)CC1
Summary of the method: as §1

ralimetinib = compound: CC(C)(C)Cn1c(N)nc2ccc(-c3[nH]c(C(C)(C)C)nc3-c3ccc(F)cc3)nc21 [ralimetinib]
Summary of the method: as §1

[2] = compound: CC(C)(O)CC(=O)NCCn1ccc2ncnc(Nc3ccc(Oc4cccc(C(F)(F)F)c4)c(Cl)c3)c21
Summary of the method: as §1

[3] = compound: CC(C)C1=C2N=C(C=C(N2N=C1)NCC3=CC=CC=C3)NCCCCCCN
Summary of the method: as §1

[4] = compound: CC1=C(C(CC(=O)N1)C2=CC=C(C=C2)C(F)(F)F)C(=O)NC3=C(C=C4C(=C3)C=NN4)F
Summary of the method: as §1

[5] = compound: CC1=C(C2=C(C=C1)C(=O)C3=CC=CC=C3N2CCCN)C
Summary of the method: as §1

[6] = compound: CC1=C(C=C(C=C1)NC(=O)C2=CC(=CC=C2)C(C)(C)C#N)NC3=CC4=C(C=C3)N=CN(C4=O)C
Summary of the method: as §1

[7] = compound: CC1=C(C=C(C=C1)NC(=O)C2=CC(=CC=C2)N(C)C)NC(=O)C3=CC=C(C=C3)O
Summary of the method: as §1

[8] = compound: CC1=CC=C(C=C1)SC2=C3C=C(SC3=CN=C2)C(=O)N
Summary of the method: as §1

Measured: log2 fold change

MACO1 (UniProt Q8N5G2)
Sequence of UniProt Q8N5G2 (Q8N5G2 whole entry, looked up): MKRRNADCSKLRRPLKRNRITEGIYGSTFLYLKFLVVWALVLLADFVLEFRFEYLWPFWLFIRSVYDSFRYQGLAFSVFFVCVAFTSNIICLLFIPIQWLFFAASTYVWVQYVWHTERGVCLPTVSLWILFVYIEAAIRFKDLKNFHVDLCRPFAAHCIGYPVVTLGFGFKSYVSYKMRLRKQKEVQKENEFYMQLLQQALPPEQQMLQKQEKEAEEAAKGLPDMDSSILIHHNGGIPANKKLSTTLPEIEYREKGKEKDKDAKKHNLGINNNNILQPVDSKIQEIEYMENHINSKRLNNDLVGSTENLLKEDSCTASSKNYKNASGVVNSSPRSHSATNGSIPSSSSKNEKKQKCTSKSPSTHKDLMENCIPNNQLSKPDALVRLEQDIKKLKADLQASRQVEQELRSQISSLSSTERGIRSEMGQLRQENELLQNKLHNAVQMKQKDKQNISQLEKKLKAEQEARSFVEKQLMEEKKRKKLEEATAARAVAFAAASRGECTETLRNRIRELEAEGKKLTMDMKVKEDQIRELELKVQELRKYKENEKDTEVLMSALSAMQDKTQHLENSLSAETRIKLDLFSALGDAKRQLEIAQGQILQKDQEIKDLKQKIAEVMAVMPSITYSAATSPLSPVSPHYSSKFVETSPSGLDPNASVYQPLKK
inactive: ibrutinib 0 | [1] 0.043 | ralimetinib -0.003 | [2] -0.04 | [3] 0.01 | [4] 0.018 | [5] -0.043 | [6] -0.023 | [7] -0.002 | [8] 0.095

LRWD1 (UniProt Q9UFC0)
inactive: ibrutinib 0.082 | [1] -0.009 | ralimetinib 0.004 | [2] 0 | [3] 0.035 | [4] 0.015 | [5] -0.004 | [6] 0 | [7] 0.032 | [8] 0.04

MITD1 (UniProt Q8WV92)
Sequence of UniProt Q8WV92 (Q8WV92 whole entry, looked up): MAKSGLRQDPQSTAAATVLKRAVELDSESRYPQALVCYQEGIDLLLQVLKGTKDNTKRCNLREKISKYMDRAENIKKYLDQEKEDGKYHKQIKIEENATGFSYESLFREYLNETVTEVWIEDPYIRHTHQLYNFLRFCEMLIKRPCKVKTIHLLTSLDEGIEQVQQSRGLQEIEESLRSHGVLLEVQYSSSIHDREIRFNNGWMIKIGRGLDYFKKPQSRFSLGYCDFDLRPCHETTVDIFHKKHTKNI
inactive: ibrutinib 0.007 | [1] -0.067 | ralimetinib -0.039 | [2] 0.01 | [3] 0.024 | [4] -0.02 | [5] -0.071 | [6] -0.059 | [7] 0.058 | [8] -0.027

MLLT11 (UniProt Q13015)
Sequence of UniProt Q13015 (Q13015 whole entry, looked up): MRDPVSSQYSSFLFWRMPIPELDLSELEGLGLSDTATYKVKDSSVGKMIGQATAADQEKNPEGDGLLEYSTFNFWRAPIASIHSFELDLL
inactive: ibrutinib -0.057 | [1] 0.077 | ralimetinib 0.032 | [2] -0.116 | [3] 0.164 | [4] 0.174 | [5] -0.037 | [6] 0.326 | [7] -0.008 | [8] 0.055

LRCH3 (UniProt Q96II8)
Sequence of UniProt Q96II8 (Q96II8 whole entry, looked up): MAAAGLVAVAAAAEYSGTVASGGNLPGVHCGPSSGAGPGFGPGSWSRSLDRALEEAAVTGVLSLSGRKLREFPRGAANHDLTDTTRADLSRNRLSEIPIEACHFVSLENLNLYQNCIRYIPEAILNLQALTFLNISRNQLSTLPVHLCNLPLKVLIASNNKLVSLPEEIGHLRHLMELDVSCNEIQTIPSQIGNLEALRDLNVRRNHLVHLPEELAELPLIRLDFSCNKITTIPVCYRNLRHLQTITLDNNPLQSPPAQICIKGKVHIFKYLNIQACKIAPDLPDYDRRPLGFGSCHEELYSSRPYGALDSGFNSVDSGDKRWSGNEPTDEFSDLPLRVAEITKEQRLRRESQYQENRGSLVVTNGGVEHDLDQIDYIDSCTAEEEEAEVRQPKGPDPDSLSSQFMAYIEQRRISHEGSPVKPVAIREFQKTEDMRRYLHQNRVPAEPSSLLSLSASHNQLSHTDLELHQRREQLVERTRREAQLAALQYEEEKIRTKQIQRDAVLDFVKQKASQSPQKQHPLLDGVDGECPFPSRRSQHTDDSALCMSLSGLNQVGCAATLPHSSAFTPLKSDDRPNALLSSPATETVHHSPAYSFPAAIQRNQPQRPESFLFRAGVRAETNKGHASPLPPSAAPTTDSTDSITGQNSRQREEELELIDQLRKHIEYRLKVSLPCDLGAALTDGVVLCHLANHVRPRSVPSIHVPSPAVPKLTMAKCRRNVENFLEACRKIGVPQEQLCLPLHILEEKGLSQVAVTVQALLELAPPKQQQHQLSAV
inactive: ibrutinib -0.052 | [1] -0.016 | ralimetinib -0.004 | [2] -0.017 | [3] 0.015 | [4] -0.015 | [5] -0.025 | [6] 0.047 | [7] 0.07 | [8] 0.034

KPNA4 (UniProt O00629)
inactive: ibrutinib -0.037 | [1] -0.047 | ralimetinib -0.024 | [2] 0.002 | [3] 0.019 | [4] 0.003 | [5] 0.019 | [6] 0.019 | [7] 0 | [8] -0.018

MAD2L2 (UniProt Q9UI95)
inactive: ibrutinib -0.015 | [1] -0.173 | ralimetinib 0.103 | [2] -0.08 | [3] -0.03 | [4] -0.001 | [5] -0.059 | [6] 0.053 | [7] -0.106 | [8] -0.132

LYN (UniProt P07948)
inactive: [1] 0.141 | ralimetinib -0.068 | [2] 0.068 | [3] 0 | [4] 0.003 | [5] -0.043 | [6] 0.479 | [7] 0.007 | [8] -0.126
active: ibrutinib 1.15

MAN2B2 (UniProt Q9Y2E5)
Sequence of UniProt Q9Y2E5 (Q9Y2E5 whole entry, looked up): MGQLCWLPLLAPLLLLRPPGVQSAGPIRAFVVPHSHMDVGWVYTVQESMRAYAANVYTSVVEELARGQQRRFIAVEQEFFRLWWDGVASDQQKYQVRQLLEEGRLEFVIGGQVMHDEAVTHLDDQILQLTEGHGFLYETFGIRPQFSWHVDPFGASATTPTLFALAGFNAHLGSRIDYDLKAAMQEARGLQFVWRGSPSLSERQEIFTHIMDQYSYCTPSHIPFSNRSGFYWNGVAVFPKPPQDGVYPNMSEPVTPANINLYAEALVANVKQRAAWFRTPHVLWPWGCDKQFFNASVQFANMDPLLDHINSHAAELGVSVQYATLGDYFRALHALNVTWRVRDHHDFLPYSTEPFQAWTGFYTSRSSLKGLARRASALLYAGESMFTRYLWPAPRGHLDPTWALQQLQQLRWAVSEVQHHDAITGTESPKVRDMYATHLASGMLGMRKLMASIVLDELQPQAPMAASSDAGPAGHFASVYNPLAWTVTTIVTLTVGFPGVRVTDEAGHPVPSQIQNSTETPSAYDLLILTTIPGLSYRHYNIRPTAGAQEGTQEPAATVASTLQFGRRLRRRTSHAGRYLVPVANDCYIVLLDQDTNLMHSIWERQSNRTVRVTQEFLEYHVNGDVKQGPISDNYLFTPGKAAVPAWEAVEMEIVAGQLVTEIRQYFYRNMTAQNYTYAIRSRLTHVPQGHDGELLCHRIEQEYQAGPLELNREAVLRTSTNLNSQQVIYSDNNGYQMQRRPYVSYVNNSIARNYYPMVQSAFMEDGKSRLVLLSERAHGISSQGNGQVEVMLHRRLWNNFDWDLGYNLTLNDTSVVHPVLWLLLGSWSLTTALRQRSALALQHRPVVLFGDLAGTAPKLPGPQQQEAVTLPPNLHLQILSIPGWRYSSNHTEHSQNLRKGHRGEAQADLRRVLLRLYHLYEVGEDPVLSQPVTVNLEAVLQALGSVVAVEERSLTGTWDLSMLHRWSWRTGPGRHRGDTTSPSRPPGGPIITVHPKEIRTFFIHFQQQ
inactive: ibrutinib -0.019 | [1] -0.026 | ralimetinib 0.008 | [2] 0.083 | [3] -0.051 | [4] 0.056 | [5] -0.013 | [6] -0.013 | [7] -0.024 | [8] 0.012

MCU (UniProt Q8NE86)
inactive: ibrutinib -0.05 | [1] 0.04 | ralimetinib 0.086 | [2] -0.021 | [3] -0.055 | [4] 0.014 | [5] 0.02 | [6] 0.034 | [7] 0.014 | [8] -0.023

LIG3 (UniProt P49916)
inactive: ibrutinib -0.006 | [1] 0.007 | ralimetinib 0.063 | [2] 0.023 | [3] -0.002 | [4] -0.018 | [5] 0.04 | [6] -0.015 | [7] 0.028 | [8] 0.015

LIMK2 isoform 3 (UniProt P53671)
Sequence of UniProt P53671 (P53671 whole entry, looked up): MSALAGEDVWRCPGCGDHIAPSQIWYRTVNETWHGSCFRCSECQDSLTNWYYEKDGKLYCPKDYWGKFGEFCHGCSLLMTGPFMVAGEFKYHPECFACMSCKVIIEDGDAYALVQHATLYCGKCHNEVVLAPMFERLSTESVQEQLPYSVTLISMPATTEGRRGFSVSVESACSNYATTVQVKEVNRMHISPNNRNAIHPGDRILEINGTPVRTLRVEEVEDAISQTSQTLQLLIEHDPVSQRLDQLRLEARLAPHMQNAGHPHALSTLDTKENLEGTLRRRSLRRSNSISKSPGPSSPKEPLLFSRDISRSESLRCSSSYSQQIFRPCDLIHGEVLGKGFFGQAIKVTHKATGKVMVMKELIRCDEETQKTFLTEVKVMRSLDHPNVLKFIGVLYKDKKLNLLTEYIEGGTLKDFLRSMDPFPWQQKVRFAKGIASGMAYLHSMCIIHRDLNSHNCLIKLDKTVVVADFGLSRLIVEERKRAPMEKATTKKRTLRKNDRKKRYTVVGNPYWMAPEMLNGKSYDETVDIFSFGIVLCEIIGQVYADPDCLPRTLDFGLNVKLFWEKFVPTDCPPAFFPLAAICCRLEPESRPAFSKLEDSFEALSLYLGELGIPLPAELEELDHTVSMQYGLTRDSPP
inactive: ibrutinib 0.129 | [1] 0.003 | ralimetinib 0 | [2] 0.018 | [3] 0.008 | [4] -0.03 | [5] -0.005 | [6] 0.175 | [7] 0.013 | [8] -0.073

MMS19 isoform 8 (UniProt Q96T76)
inactive: ibrutinib -0.023 | [1] -0.011 | ralimetinib 0.022 | [2] -0.02 | [3] -0.041 | [4] 0.006 | [5] -0.018 | [6] 0.013 | [7] 0.055 | [8] 0.004

LAS1L (UniProt Q9Y4W2)
inactive: ibrutinib -0.016 | [1] 0.017 | ralimetinib 0.043 | [2] -0.017 | [3] 0.042 | [4] 0.035 | [5] -0.061 | [6] -0.006 | [7] 0.037 | [8] 0.035

MINDY1 isoform 3 (UniProt Q8N5J2)
inactive: ibrutinib 0.199 | [1] 0 | ralimetinib 0.001 | [2] -0.121 | [3] -0.022 | [4] -0.179 | [5] -0.161 | [6] -0.034 | [7] 0.015 | [8] 0.065

MED14 (UniProt O60244)
inactive: ibrutinib 0.002 | [1] -0.013 | ralimetinib 0.017 | [2] -0.022 | [3] 0.01 | [4] 0.021 | [5] -0.029 | [6] -0.019 | [7] 0.013 | [8] 0.018

MAPK3 (UniProt P27361)
Sequence of UniProt P27361 (P27361 whole entry, looked up): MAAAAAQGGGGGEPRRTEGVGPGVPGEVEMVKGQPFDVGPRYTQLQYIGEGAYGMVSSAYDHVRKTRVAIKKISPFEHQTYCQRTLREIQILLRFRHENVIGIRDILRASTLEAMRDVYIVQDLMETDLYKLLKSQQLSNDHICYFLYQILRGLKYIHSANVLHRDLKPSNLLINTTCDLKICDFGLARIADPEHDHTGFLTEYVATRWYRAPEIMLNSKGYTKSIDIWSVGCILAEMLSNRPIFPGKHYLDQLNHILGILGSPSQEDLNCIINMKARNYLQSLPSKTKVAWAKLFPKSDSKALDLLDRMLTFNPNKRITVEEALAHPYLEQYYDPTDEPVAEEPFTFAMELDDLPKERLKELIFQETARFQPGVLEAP
inactive: ibrutinib 0.001 | [1] 0.017 | ralimetinib -0.02 | [2] -0.018 | [3] -0.033 | [4] -0.012 | [5] -0.006 | [6] 0.026 | [7] -0.022 | [8] -0.028

LSM8 (UniProt O95777)
Sequence of UniProt O95777 (O95777 whole entry, looked up): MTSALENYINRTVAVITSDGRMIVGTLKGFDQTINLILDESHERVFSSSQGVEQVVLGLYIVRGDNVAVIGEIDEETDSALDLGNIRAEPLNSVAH
inactive: ibrutinib 0.051 | [1] 0.012 | ralimetinib 0.055 | [2] -0.021 | [3] -0.02 | [4] -0.01 | [5] -0.011 | [6] 0.03 | [7] -0.007 | [8] 0.005

MLST8 (UniProt Q9BVC4)
Sequence of UniProt Q9BVC4 (Q9BVC4 whole entry, looked up): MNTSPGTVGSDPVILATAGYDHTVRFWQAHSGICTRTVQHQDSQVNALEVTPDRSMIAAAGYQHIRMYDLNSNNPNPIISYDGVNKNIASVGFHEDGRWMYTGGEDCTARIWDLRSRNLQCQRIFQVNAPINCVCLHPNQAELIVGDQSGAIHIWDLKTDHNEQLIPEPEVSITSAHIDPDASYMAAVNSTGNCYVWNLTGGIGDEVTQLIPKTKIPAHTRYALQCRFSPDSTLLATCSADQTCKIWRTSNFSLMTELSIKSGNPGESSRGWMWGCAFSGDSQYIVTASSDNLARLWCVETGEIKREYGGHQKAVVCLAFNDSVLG
inactive: ibrutinib 0 | [1] 0.011 | ralimetinib -0.038 | [2] 0.021 | [3] 0.063 | [4] -0.042 | [5] -0.021 | [6] -0.003 | [7] 0.044 | [8] 0.023

MRPL46 (UniProt Q9H2W6)
inactive: ibrutinib -0.101 | [1] 0.018 | ralimetinib 0.048 | [2] 0.026 | [3] -0.064 | [4] -0.002 | [5] 0.005 | [6] -0.002 | [7] 0.026 | [8] 0.021

MGST1 (UniProt P10620)
Sequence of UniProt P10620 (P10620 whole entry, looked up): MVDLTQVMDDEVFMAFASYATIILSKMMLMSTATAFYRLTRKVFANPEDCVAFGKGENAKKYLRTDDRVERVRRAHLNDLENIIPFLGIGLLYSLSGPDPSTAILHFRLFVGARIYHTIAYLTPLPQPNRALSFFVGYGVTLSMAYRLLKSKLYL
inactive: ibrutinib 0.052 | [1] 0.039 | ralimetinib 0.054 | [2] -0.047 | [3] -0.002 | [4] 0.002 | [5] -0.078 | [6] -0.01 | [7] 0.014 | [8] 0.05

MACROD1 (UniProt Q9BQ69)
inactive: ibrutinib 0 | [1] 0.015 | ralimetinib 0.098 | [2] -0.024 | [3] -0.008 | [4] 0.022 | [5] 0.017 | [6] -0.101 | [7] 0.064 | [8] 0.065

LUC7L (UniProt Q9NQ29)
inactive: ibrutinib 0.007 | [1] 0.003 | ralimetinib 0.008 | [2] 0.027 | [3] 0.056 | [4] 0.002 | [5] 0.007 | [6] -0.04 | [7] -0.01 | [8] 0.02

LARS2 (UniProt Q15031)
inactive: ibrutinib 0.009 | [1] 0.034 | ralimetinib 0.026 | [2] 0.156 | [3] -0.027 | [4] 0.02 | [5] 0.063 | [6] -0.036 | [7] 0.046 | [8] 0.028

MED17 (UniProt Q9NVC6)
inactive: ibrutinib 0.018 | [1] 0.003 | ralimetinib 0 | [2] -0.003 | [3] -0.017 | [4] 0.04 | [5] 0.019 | [6] 0 | [7] 0.021 | [8] 0.001

MAP2K7 isoform 4 (UniProt O14733)
active: ibrutinib 1.44
inactive: [1] 0.288 | ralimetinib 0.028 | [2] 0.028 | [3] -0.071 | [4] -0.029 | [5] 0.011 | [6] -0.004 | [7] -0.002 | [8] 0.018

KIF21A isoform 5 (UniProt Q7Z4S6)
inactive: ibrutinib 0.027 | [1] -0.002 | ralimetinib 0.015 | [2] 0 | [3] 0.002 | [4] 0.034 | [5] -0.031 | [6] 0.025 | [7] 0.014 | [8] 0.024

MAPK1 (UniProt P28482)
inactive: ibrutinib 0.001 | [1] 0 | ralimetinib -0.066 | [2] 0.012 | [3] -0.029 | [4] -0.022 | [5] 0.023 | [6] -0.039 | [7] -0.03 | [8] 0.003

MBD2 (UniProt Q9UBB5)
Sequence of UniProt Q9UBB5 (Q9UBB5 whole entry, looked up): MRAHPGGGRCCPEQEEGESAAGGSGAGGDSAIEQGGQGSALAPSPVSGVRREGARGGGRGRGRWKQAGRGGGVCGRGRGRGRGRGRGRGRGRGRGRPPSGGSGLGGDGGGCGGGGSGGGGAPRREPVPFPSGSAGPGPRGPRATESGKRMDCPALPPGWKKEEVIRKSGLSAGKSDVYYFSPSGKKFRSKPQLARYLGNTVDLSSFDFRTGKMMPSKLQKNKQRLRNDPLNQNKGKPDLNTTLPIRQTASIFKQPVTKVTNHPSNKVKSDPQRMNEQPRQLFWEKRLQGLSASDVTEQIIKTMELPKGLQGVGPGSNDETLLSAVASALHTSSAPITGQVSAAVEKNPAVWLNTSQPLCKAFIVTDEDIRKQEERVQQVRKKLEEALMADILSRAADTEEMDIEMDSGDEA
inactive: ibrutinib 0.013 | [1] 0.018 | ralimetinib -0.043 | [2] -0.03 | [3] 0.016 | [4] -0.013 | [5] -0.017 | [6] -0.053 | [7] -0.048 | [8] 0.007

MRPL28 (UniProt Q13084)
inactive: ibrutinib 0.151 | [1] 0.04 | ralimetinib 0.027 | [2] -0.005 | [3] 0.012 | [4] -0.112 | [5] -0.017 | [6] 0.057 | [7] -0.012 | [8] 0.023
